In PubChem BioAssay AID624354 (Sanford-Burnham Center for Chemical Genomics, 2012):
Hit rate of the full screen: of about 360,000 compounds, about 3,800 (1.1%) were called active. Many of the other results were omitted from the sample, so actives are more common in it than they were. Values without a mark were called inactive.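 How the source made its calls: active means compounds causing at least 50% loss of cell viability in the single-dose screen, relative to plate controls; inactive means the rest.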

Assay: TRAIL-exposed caspase-8 expressing cell killing – NB7+C8 cells, ATPlite luminescence, TRAIL sensitizer project, primary screen (AID 624354)
Details: at 10 µM, hits give high values

Row | SMILES | inhibition (viability loss, TRAIL sensitization)
1 | CCOC(=O)C1CCN(C(=O)C2CCN(S(=O)(=O)CC)CC2)CC1 | -7.6%
2 | COc1ccc(Cl)cc1NC(=O)CN(C)C(=O)c1cn(-c2ccccc2)nc1-c1cccs1 | 21.4%
3 | O=C(Nc1ccccc1)c1ccc2c(c1)OCCCO2 | 78% (active)
4 | CC(C)COc1ccc(C(=O)NNC(=O)CCC(=O)c2cccs2)cc1 | -0.727%
5 | O=C(Nc1cccc2c1N(C(=O)c1ccco1)CCC2)c1ccco1 | -4.17%
6 | COc1cc(C=NC2CCCCC2)ccc1O | -2.08%
7 | CC(OC(=O)CNC(=O)c1ccco1)C(=O)Nc1ccc(Cl)cn1 (stereo not drawn) | 8.79%
8 | N#Cc1ccc(C(=O)Nc2nc(-c3cccs3)c(C(=O)C(F)(F)F)s2)cc1 | 53.5% (active)
9 | O=C(CC1SC(=Nc2ccccc2F)N(CCN2CCOCC2)C1=O)Nc1ccc(F)cc1F (stereo not drawn) | 72.8% (active)
10 | O=C(NCCCN1CCN(c2ccccc2F)CC1)C1CCC(=O)N1C1CCCCC1 (stereo not drawn) | 0.0726%
11 | Cc1ccc(S(=O)(=O)N(C)CC(=O)N2CCc3ccccc32)cc1 | -3.97%
12 | COc1cccc(-n2c(=O)c3c(C)c(C(=O)N(C)C)sc3n(CC(=O)NCCc3ccc(OC)c(OC)c3)c2=O)c1 | -6.94%
13 | COc1cc(-c2nc(S(=O)(=O)c3ccc(Cl)cc3)c(N(C)C)o2)cc(OC)c1OC | -2.14%
14 | CCN1CCC2(CCN(Cc3cn[nH]c3-c3ccc(OC)c(F)c3)C2)C1 (stereo not drawn) | -3.56%
15 | CCOC(=O)C1CCN(C(=O)Cn2nc(C)c3c(C)n(-c4ccccc4)nc3c2=O)CC1 | -20.8%
16 | CC(C)C[C@H]1CNC(=S)N1C[C@H]1CCCN1C[C@H](Cc1ccc(O)cc1)N1C[C@H](Cc2ccc(O)cc2)N(CC2CCCCC2)C1=S | 9.11%
17 | COc1ccc(C2CC(c3ccccc3)=NN2C(=O)CSc2nccc(=O)[nH]2)cc1 (stereo not drawn) | 25.2%
18 | O=C(NCC(O)c1nc2ccccc2[nH]1)c1ccc(Br)cc1 (stereo not drawn) | -0.934%
19 | C=CCn1c(C)cc(C2=NNC(=NCC)SC2)c1C | 92.8% (active)
20 | COc1ccc(CC(N)c2csc(NC(=O)Cc3ccccc3)n2)cc1 (stereo not drawn) | -6.08%
21 | COc1cccc2c1C(=O)c1c(O)c3c(c(O)c1C2=O)CC(O)(C(C)=NNC(=O)c1ccc(Cl)c(Cl)c1)CC3OC1CC(N)C(O)C(C)O1 (stereo not drawn) | 55.5% (active)
22 | Cc1cc(C)n2nc(C(=O)OC(C)C(=O)c3cc(C)c(C)cc3C)nc2n1 (stereo not drawn) | -12.9%
23 | Cc1ccccc1OCC(=O)NCC(=O)OCC(=O)c1ccc2ccccc2c1 | -20.2%
24 | COC(=O)/C(=C\Nc1ccccc1)NC(=O)c1ccc(Cl)cc1Cl | 10.1%

Row | SMILES | inhibition (viability loss, TRAIL sensitization)
25 | CCC(CC)c1nnc(NS(=O)(=O)Cc2ccccc2)s1 | -5.15%
26 | CN1CC(c2ccccc2)C2(COc3ccccc3C2=O)C12C(=O)Nc1ccccc12 (stereo not drawn) | 1.61%
27 | CS(=O)(=O)N(Cc1ccc(Cl)cc1)c1ccc(C(=O)NCCSCc2ccco2)cc1 | -4.92%
28 | COc1ccc(CCNCC(O)Cn2ccc3ccccc32)cc1OC (stereo not drawn) | -3.08%
29 | Cc1nc(C(F)(F)F)ccc1C(=O)N1CCC1(C)C(=O)NS(=O)(=O)c1ccccc1 (stereo not drawn) | -0.681%
30 | Cc1nc(NC(=O)c2ccc3c(c2)OCCO3)ccc1Br | 21.7%
31 | COc1ccc(C(=O)OCC(=O)c2ccc(C)c(S(=O)(=O)N3CCOCC3)c2)cc1OC | 18.4%
32 | C=CCN(CC=C)S(=O)(=O)c1ccc(C(=O)Nc2nc3c(s2)CCc2ccccc2-3)cc1 | 28.5%
33 | CCOc1cc(N2CCOCC2)c(OCC)cc1NC(=O)C1=NN(c2cccc(C)c2)C(=O)CC1 | 3.1%
34 | CCCCCc1c(-c2cccc(Br)c2)ncn1CCc1ccccc1OC | 23.2%
35 | CCN(CC)S(=O)(=O)c1ccc(N2CCOCC2)c(NC(=O)C2CSC3(C)CCC(=O)N23)c1 (stereo not drawn) | -1.07%
36 | CCCCOC(=O)CNc1nnc(SCC(=O)OCC)[nH]c1=O | 6.83%
37 | Cc1ccc(NNC(=O)C2CCC2)cc1C | -7.51%
38 | CSc1ncccc1C(=O)Nc1nc2ccc(F)cc2s1 | 10.7%
39 | Fc1ccc2cnc(-c3ccccc3)cc2c1 | -5.36%
40 | Cc1cccc(C)c1NC(=O)C(c1cccc2ccccc12)n1c(=O)c(-c2ccco2)nc2ccccc21 (stereo not drawn) | -6.27%
41 | COc1ccc(NC(=O)CN2C(=O)COc3ccc(S(=O)(=O)N4CCOCC4)cc32)cc1 | 4.01%
42 | O=C(Cc1nc2ccccc2[nH]c1=O)c1ccc(Cl)cc1 | 60.2% (active)
43 | CS(=O)(=O)c1ccc2c(c1)SC1=NC(=O)/C(=C/c3ccco3)C(=N)N12 | 11.3%
44 | Cc1cnc(NC(=O)c2ccccn2)s1 | 56% (active)
45 | Cc1ccccc1S(=O)(=O)N1[C@@H](c2cccc(Cl)c2)C(C(=O)O)=CC[C@H]1c1ccc(Cl)cc1 | 15.5%
46 | COCCCNC(=O)c1cccc2c(-c3ccc(O)c(OC)c3)coc12 | 14.2%
47 | O=C(NNC(=O)c1cc(S(=O)(=O)N2CCCCC2)ccc1Cl)c1ccccc1O | 14%
48 | Cc1ccc(C(=O)O/N=C(\N)c2ccccn2)cc1Cl | 74.5% (active)
